Hits are enriched below; roughly 2.5% of the tested compounds scored in any of these assays.
Mcl1 Bid PPI – Mcl-1/Bid binding inhibitors, primary screen, biochemical, TR-FRET, 1536-well | Induced myeloid leukemia cell differentiation protein Mcl-1 (Homo sapiens), Q07820 | TR-FRET Mcl-1/Bid-Dy647 peptide binding | inhibition, % at 21.7 µM | hit rate 0.97% among 220,000;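 active = compounds that cut the binding signal by more than half at the single screening dose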;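 note: His-tagged Mcl-1 with europium anti-His antibody binding Bid BH3 peptide; 0% = Mcl-1 plus peptide wells and 100% = peptide-only wells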
Target sequence (Q07820 whole entry, looked up): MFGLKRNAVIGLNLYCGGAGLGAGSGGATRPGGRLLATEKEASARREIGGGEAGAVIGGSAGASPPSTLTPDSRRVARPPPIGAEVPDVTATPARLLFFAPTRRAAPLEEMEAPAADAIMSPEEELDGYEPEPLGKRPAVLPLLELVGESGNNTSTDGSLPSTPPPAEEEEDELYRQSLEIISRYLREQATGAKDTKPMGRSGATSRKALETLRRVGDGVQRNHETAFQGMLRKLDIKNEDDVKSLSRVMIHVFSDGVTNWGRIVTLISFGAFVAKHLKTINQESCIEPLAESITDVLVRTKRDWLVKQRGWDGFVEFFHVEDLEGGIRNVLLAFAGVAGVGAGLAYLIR
MCL1 BIM primary – inhibitors of MCL1 binding to BIM-BH3, primary screen, biochemical, fluorescence polarization; Induced myeloid leukemia cell differentiation protein Mcl-1 (Homo sapiens), Q07820; GST-MCL1 / FITC-Bim-BH3 fluorescence polarization; inhibition, % at 10.9 µM; hit rate 0.68% among 320,000;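 active = inhibition above the mean inhibition of all tested compounds plus 3 SD, set per campaign, cut at about 40% in these data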;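 note: 0% = DMSO wells and 100% = unlabeled Bim-BH3 peptide control; higher means more loss of mP so more displacement of Bim peptide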
Mcl-1 Bim block – inhibitors of Bim peptide binding to Mcl-1, primary screen, biochemical, bead-based flow cytometry, multiplex | hit rate 0.1% among 190,000 | inhibition, % at 10 µM | Induced myeloid leukemia cell differentiation protein Mcl-1 (Homo sapiens), Q07820 | AID 1009, 2008 | Bim peptide-Mcl-1 binding; in the data active = inhibition above about 40%;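 note: 0% = no compound tracer wells and 100% = peptide blocker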
14-3-3 Bad inh – inhibitors of 14-3-3 zeta/Bad binding, primary screen, biochemical, TR-FRET, bovine 14-3-3 zeta; AID 781, 2007; inhibition, % at 21.7 µM; TR-FRET 14-3-3zeta/Dy647-pBad peptide displacement, 1 h; hit rate 0.71% among 220,000;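 active = inhibition above about 70%, limit read from the data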;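 note: 0% = full 14-3-3 plus peptide FRET controls and 100% = background without 14-3-3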
Mcl1 Noxa PPI – Mcl-1/Noxa binding inhibitors, primary screen, biochemical, TR-FRET, 1536-well. Induced myeloid leukemia cell differentiation protein Mcl-1 (Homo sapiens), Q07820. TR-FRET Mcl-1/Noxa peptide binding, 2 h. inhibition, % at 21.7 µM. hit rate 1.5% among 220,000. AID 1022, 2008;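 active = compounds that cut the protein-peptide binding signal by more than 50% relative to plate controls in a single-dose test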;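 note: His-tagged Mcl-1 with rhodamine Noxa BH3 peptide and terbium anti-His antibody; 0% = Mcl-1 plus Noxa peptide wells and 100% = peptide-only wells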
* marks the source's active call; other numbers are inactive results; . = no result shown.

SMILES	Mcl1 Bid PPI	MCL1 BIM primary	Mcl-1 Bim block	14-3-3 Bad inh	Mcl1 Noxa PPI
COc1ccc(C(CC(=O)N2CCCC(C)C2)c2c(OC)cc(OC)c3c(-c4ccccc4)cc(=O)oc23)cc1 (stereo not given)	-103	20	.	24	59*
Cc1ccc(NC(=O)Nc2nnc(Cc3ccc([N+](=O)[O-])cc3)s2)cc1	51*	1	-5	7	-8
CC(C)c1nnc(NC(=O)CSc2nnc(-c3ccco3)o2)s1	-30	5	-2	-11	5
O=C1C=C(O)c2cccc(O)c2C1=O	-78	13	.	0	60*
CCN1CCN(C(c2cccs2)C(C)NC(=O)c2cccc(OC)c2OC)CC1 (stereo not given)	-43	4	-5	-8	52*
O=C(C=C1SCCS1)/C=C/c1ccco1	-42	37	-3	2	42
C[C@@H]1O[C@@H](O[C@H]2[C@H](O)[C@@H](O)[C@H](Oc3c(-c4ccc(O)c(O)c4)oc4cc(O)cc(O)c4c3=O)O[C@@H]2CO)[C@H](O)[C@H](O)[C@H]1O	.	18	.	.	.
O=C1c2ccccc2-c2onc3ccc(N4CCCC4)c1c23	-30	.	33	25	-7
CC(O)CNC(=O)C1CCN(Cc2ccc(OCc3ccccc3)cc2)CC1 (stereo not given)	63*	0	-6	-2	31
COc1cccc2c(=O)c(C(=O)O)c[nH]c12	14	6	-2	9	-76
CCN1CCN(c2nc(-c3cccnc3)nc3ccccc23)CC1	39	4	13	26	66*
Cn1c(=O)c2c(nc(CO)n2C)n(C)c1=O	-7	-2	-4	-12	10
CCCCOc1ccc(C2C3CN(C(=O)OCC)CC=C3C(C#N)=C(N)C2(C#N)C#N)cc1OC (stereo not given)	-9	-8	-2	-13	15

Screening data as filed in PubChem BioAssay.
